According to PubChem BioAssay (NCATS):
Inconclusive results are not listed. Where a call stands in place of a potency, no number is given. The source made the active and inactive calls. Calls come from the whole dose curve; as a rule, active = well fitted inhibition curve with a large enough effect; inconclusive = small, poorly fitted or top-dose-only effect; inactive = no such curve, though single readings can be large or run the other way.

Key:
[1] = test system: Zika virus NS2B-NS3 protease (unlinked complex); assay: Primary screen GU Rhodamine qHTS for Zika virus inhibitors: Unlinked NS2B-NS3 protease assay (AID 1347159); note: nearly all actives have a fitted effect of over 60% in size
In short: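 A qHTS format was used, with compound concentrations ranging up to 114 microM. Each compound was preincubated with 25 nM NS2B-NS3 protease, and the substrate was then added at 1.5 microM. Curves were fitted with a 4-parameter Hill model.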

[2] = test system: Zika virus NS2B-NS3 protease (linked construct); assay: Primary screen NINDS Rhodamine qHTS for Zika virus inhibitors (AID 1347160); note: nearly all actives have a fitted effect of over 55% in size
In short: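 Kinetic fluorescence (Ex 480 nm, Em 540 nm) over 15 min with 1.5 microM Rhodamine110 peptide and 25 nM linked protease.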

SMILES	Potency [1]	Potency [2]
C[C@H]1CC(=O)Nc2cccc(-c3cnn(C(C)(C)C)c3)c2N1	inactive	inactive
N#C[C@@H]1CCCN1C(=O)CNC12CC3CC(CC(O)(C3)C1)C2	inactive	inactive
C=C1C(=O)O[C@@H]2C[C@H](C)[C@@]3(O)C=C(C(C)=O)[C@]4(CC3C[C@H]12)C(=O)O[C@H]1C[C@@H](C)C(CCC(C)=O)=CC[C@H]14 (stereo partly specified)	inactive	inactive
Nc1nc2c(ncn2[C@@H]2O[C@H](CO)[C@@H](O)[C@H]2O)c(=O)[nH]1	inactive	inactive
C=CC(=O)Nc1cccc(CN2C(=O)N(c3c(Cl)c(OC)cc(OC)c3Cl)Cc3cnc(NCCCCN(CC)CC)nc32)c1	inactive	inactive
O=C1OCC(c2ccccc2)=C1Cc1ccccc1	inactive	inactive
C=CC(=O)Nc1cc(Nc2nccc(-c3c[nH]c4ccccc34)n2)c(OC)cc1N(C)CCN(C)C	inactive	inactive
COC(=O)c1c(C)cc(OC(=O)c2c(C)cc(OC)cc2OC)cc1O[C@@H]1O[C@H](CO)[C@@H](O)[C@H](O)[C@H]1O	inactive	inactive
